From PubChem BioAssay (EPA / NIEHS)
Active and inactive are the calls of the source. The calls were made as follows: active = hit-call score of the fitted dose curve at least 0.9, where 1 is the maximum; inactive = score below 0.9.

Assays:
[1] = APR_HepG2_CellCycleArrest_24hr: Apredica 24-hour HepG2 Assay for Cell Cycle Arrest (AID 2282905); conditions: imaging, actives raise or lower the signal;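 also: cell cycle arrest scored as ratio of 2N to 4N nuclear DNA content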
Outline: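 HepG2 cells were exposed to compounds at 0.39–200 uM (ten concentrations, duplicate) in 0.5% v/v DMSO for 24 hr. After formaldehyde fixation and Triton permeabilization, Hoechst 33342-stained nuclei were imaged at 20x; DNA content was quantified, with bidirectional fitting against DMSO.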

[2] = APR_HepG2_NuclearSize_24hr: Apredica 24-hour HepG2 Assay for Nuclear Size (AID 2282907); conditions: high-content imaging, actives raise or lower the signal
Outline: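 HepG2 human liver cells were exposed for 24 hr to compounds at 0.39–200 uM (ten concentrations, duplicate) in 0.5% v/v DMSO. They were then formaldehyde-fixed, Triton-permeabilized and Hoechst 33342-stained, and nuclear diameter was imaged at 20x. Bidirectional fits were made against DMSO.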

[3] = APR_HepG2_CellLoss_24hr: Apredica 24-hour HepG2 Assay for Cell Loss (AID 2282908); conditions: high-content imaging
Outline: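 Compounds were tested at 0.39–200 uM in duplicate with 0.5% v/v DMSO final. Cells were then fixed in 3.7% formaldehyde, Hoechst 33342 nuclei were imaged at 20x by HCS, and cell number was fitted bidirectionally against DMSO.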

[4] = APR_HepG2_MicrotubuleCSK_24hr: Apredica 24-hour HepG2 Assay for Microtubule CSK Stabilty (AID 2282909); conditions: HepG2 microtubule cytoskeleton imaging, actives raise or lower the signal
Outline: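 HepG2 cells exposed 24 h to compounds at 0.39–200 uM (duplicate, 0.5% v/v DMSO final), then fixed, permeabilized and immunostained for alpha-tubulin with Hoechst 33342. Cytoskeleton imaged at 20x; bidirectional fit versus DMSO baseline.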

[5] = APR_HepG2_MitoticArrest_24hr: Apredica 24-hour HepG2 Assay for Mitotic Arrest (AID 2282910); conditions: high-content imaging, actives raise or lower the signal
Outline: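 HepG2 human liver cells were exposed to compounds at 0.39–200 uM (10 concentrations, duplicate) in 0.5% v/v DMSO for 24 hr, then fixed and immunostained for phospho-histone H3 with Hoechst 33342. Mitotic arrest came from HCS fluorescent imaging, fitted bidirectionally against DMSO.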

[6] = APR_HepG2_MitoMembPot_24hr: Apredica 24-hour HepG2 Assay for Mitochondrial Membrane Potential (AID 2282911); conditions: imaging, actives raise or lower the signal
Outline: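 Cells are dosed for 24 hr across 0.39 to 200 uM with solvent held at 0.5% DMSO. They are then stained with 250 nM MitoTracker Red CMXRos for 30 min, fixed in 3.7% formaldehyde and imaged.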

[7] = APR_HepG2_MitoMass_24hr: Apredica 24-hour HepG2 Assay for Mitochondrial Mass (AID 2282912); conditions: high-content imaging, actives raise or lower the signal
Outline: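 Human HepG2 liver cells were exposed for 24 hr to compounds at 0.39–200 uM (duplicates, 0.5% v/v DMSO final). They were stained live with 250 nM MitoTracker Red CMXRos for 30 min, fixed in 3.7% formaldehyde, and imaged by HCS fluorescence; signals were fitted bidirectionally against DMSO.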

[8] = APR_HepG2_p53Act_24hr: Apredica 24-hour HepG2 Assay for p53 Activation (AID 2282913); conditions: high-content imaging, actives raise or lower the signal;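 also: p53 protein immunofluorescence averaged per cell in HepG2 with Hoechst nuclei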
Outline: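 Human HepG2 liver cells; 24 hr cpd treatment, 0.39–200 uM, 0.5% DMSO final. Fixed in 3.7% formaldehyde, permeabilized with 0.5% Triton X-100, stained with anti-p53/Cy5 plus Hoechst 33342. Six images per well at 20x; gain or loss vs DMSO.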

[9] = APR_HepG2_CellCycleArrest_72hr: Apredica 72-hour HepG2 Assay for Cell Cycle Arrest (AID 2282914); conditions: high-content imaging, actives raise or lower the signal
Outline: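 Read-out is Hoechst-stained nuclear DNA content measured by automated fluorescence imaging (20x, six images per well), fitted in both directions relative to DMSO. Human HepG2 liver cells received 0.39–200 uM compound for 72 hr at 0.5% v/v DMSO.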

[10] = APR_HepG2_CellLoss_72hr: Apredica 72-hour HepG2 Assay for Cell Loss (AID 2282915); conditions: high-content imaging
Outline: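 HepG2 cells were exposed for 72 hr to compounds at 0.39–200 uM (ten concentrations, duplicate) in 0.5% v/v final DMSO. Nuclei were stained with Hoechst 33342 after 3.7% formaldehyde fixation, imaged at 20x, and counted; fits bidirectional versus DMSO.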

[11] = APR_HepG2_P-H2AX_72hr: Apredica 72-hour HepG2 Assay for H2AX Phosphorylation (AID 2282916); conditions: imaging, actives raise or lower the signal;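 also: phospho-histone H2A.x immunostain intensity per cell marking DNA damage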
Outline: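 HepG2 human liver cells were exposed for 72 hr to compounds at 0.39–200 uM (10 concentrations, duplicate per plate) in 0.5% v/v DMSO. Fixed, permeabilized cells were immunolabeled for phospho-histone H2A.x with Hoechst 33342 and imaged by HCS fluorescence; bidirectional fit versus DMSO.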

[12] = APR_HepG2_MitoMembPot_72hr: Apredica 72-hour HepG2 Assay for Mitochondrial Membrane Potential (AID 2282917); conditions: imaging, actives raise or lower the signal
Outline: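 HepG2 cells exposed 72 h to compounds at 0.39–200 uM (0.5% v/v DMSO, duplicates); MitoTracker Red CMXRos 250 nM loaded 30 min before 3.7% formaldehyde fixation, imaged by HCS fluorescence. Bidirectional fit versus DMSO.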

[13] = APR_HepG2_MitoticArrest_72hr: Apredica 72-hour HepG2 Assay for Mitotic Arrest (AID 2282918); conditions: high-content imaging, actives raise or lower the signal
Outline: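 Read-out is phospho-histone H3 immunofluorescence with Hoechst nuclear segmentation, imaged at 20x. Human HepG2 liver cells received ten concentrations (0.39–200 uM, final DMSO 0.5% v/v) for 72 hr before fixation. Gain or loss of signal was fitted relative to DMSO.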

[14] = APR_HepG2_MicrotubuleCSK_72hr: Apredica 72-hour HepG2 Assay for Microtubule CSK Stabilty (AID 2282919); conditions: HepG2 microtubule cytoskeleton, high-content imaging, actives raise or lower the signal
Outline: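 HepG2 human liver cells were dosed for 72 h at ten concentrations from 0.39 to 200 uM in duplicate (0.5% v/v DMSO final). Fixed, permeabilized cells were immunostained for alpha-tubulin (Cy5) with a Hoechst counterstain and imaged at 20x.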

[15] = APR_HepG2_P-H2AX_24hr: Apredica 24-hour HepG2 Assay for H2AX Phosphorylation (AID 2282920); conditions: high-content imaging, actives raise or lower the signal
Outline: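 HepG2, 24 hr, cpd 0.39–200 uM (10 conc, duplicate), DMSO 0.5% v/v final. Fix 3.7% formaldehyde, Triton X-100 permeabilize, anti-phospho-H2A.x 1:200 + Hoechst 2 ug/mL. Imaged, bidirectional fit vs DMSO.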

[16] = APR_HepG2_StressKinase_72hr: Apredica 72-hour HepG2 Assay for Stress Kinase (AID 2282921); conditions: HepG2 stress kinase (phospho-c-Jun) imaging, actives raise or lower the signal
Outline: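 Cells were exposed for 72 h to ten concentrations (0.39–200 uM, duplicate) at 0.5% v/v DMSO final, then fixed with 3.7% formaldehyde, permeabilized and immunostained for phospho-c-Jun (Cy3 secondary) with Hoechst nuclear counterstain.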

[17] = APR_HepG2_StressKinase_24hr: Apredica 24-hour HepG2 Assay for Stress Kinase (AID 2282922); conditions: HepG2 stress kinase (phospho-c-Jun) imaging, actives raise or lower the signal
Outline: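 HepG2 cells exposed 24 hr to compound at 0.39–200 uM (10 concentrations, duplicate), 0.5% v/v DMSO final. Fixed in 3.7% formaldehyde, permeabilized with Triton X-100, immunolabeled for phospho-c-Jun with Hoechst 33342; HCS fluorescence imaging, bidirectional fit versus DMSO.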

[18] = APR_HepG2_p53Act_72hr: Apredica 72-hour HepG2 Assay for p53 Activation (AID 2282923); conditions: high-content imaging, actives raise or lower the signal;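 also: average cellular p53 protein immunofluorescence intensity in HepG2 cells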
Outline: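 Cells were dosed for 72 hr with compounds at 0.39–200 uM in duplicate (final DMSO 0.5% v/v), then fixed in 3.7% formaldehyde, permeabilized with Triton X-100 and immunostained for p53 (Cy5) with Hoechst 33342 nuclear counterstain.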

[19] = APR_HepG2_MitoMass_72hr: Apredica 72-hour HepG2 Assay for Mitochondrial Mass (AID 2282924); conditions: high-content imaging, actives raise or lower the signal;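 also: MitoTracker Red CMXRos stain intensity per cell imaged as mitochondrial mass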
Outline: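 HepG2 cells were exposed for 72 hr to compounds at 0.39–200 uM (ten concentrations, duplicate, 0.5% v/v DMSO final). Live cells were stained with 250 nM MitoTracker Red CMXRos for 30 min, then fixed in 3.7% formaldehyde and imaged by HCS fluorescence.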

[20] = APR_HepG2_NuclearSize_72hr: Apredica 72-hour HepG2 Assay for Nuclear Size (AID 2282925); conditions: high-content imaging, actives raise or lower the signal
Outline: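 HepG2 cells were exposed to compounds at ten concentrations from 0.39 to 200 uM (duplicate, 0.5% DMSO final) for 72 hr. After fixation in 3.7% formaldehyde, nuclei were stained with Hoechst 33342 (2 ug/mL) and imaged at 20x.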

Measured: AC50

Cc1ccc(N)cc1
inactive: [1] | [2] | [3] | [4] | [5] | [6] | [7] | [8] | [9] | [10] | [11] | [12] | [13] | [14] | [15] | [16] | [17] | [18] | [19] | [20]

c1ccc(N=Nc2ccccc2)cc1
inactive: [2] | [3] | [4] | [5] | [6] | [7] | [8] | [9] | [10] | [11] | [12] | [13] | [14] | [15] | [16] | [17] | [18] | [19] | [20]
active: [1] 63.1 µM

c1ccc(C2CO2)cc1 (stereo not given)
inactive: [1] | [2] | [3] | [4] | [5] | [6] | [7] | [8] | [9] | [10] | [11] | [12] | [13] | [14] | [15] | [16] | [17] | [18] | [19] | [20]
